Compound activity from PubChem BioAssay.
This is a sample that favours compounds with a hit; in the whole collection about 3.5% have one here.
MITF primary: inhibitors of human MITF; 650,000 compounds, 0.91% hits; AlphaScreen MITF homodimerization, bead proximity signal; O75030; inhibition, % at 2.6 µM; in the data active means inhibition above about 50%;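 further: 0% = vehicle wells with protein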
Target sequence (O75030 whole entry, looked up): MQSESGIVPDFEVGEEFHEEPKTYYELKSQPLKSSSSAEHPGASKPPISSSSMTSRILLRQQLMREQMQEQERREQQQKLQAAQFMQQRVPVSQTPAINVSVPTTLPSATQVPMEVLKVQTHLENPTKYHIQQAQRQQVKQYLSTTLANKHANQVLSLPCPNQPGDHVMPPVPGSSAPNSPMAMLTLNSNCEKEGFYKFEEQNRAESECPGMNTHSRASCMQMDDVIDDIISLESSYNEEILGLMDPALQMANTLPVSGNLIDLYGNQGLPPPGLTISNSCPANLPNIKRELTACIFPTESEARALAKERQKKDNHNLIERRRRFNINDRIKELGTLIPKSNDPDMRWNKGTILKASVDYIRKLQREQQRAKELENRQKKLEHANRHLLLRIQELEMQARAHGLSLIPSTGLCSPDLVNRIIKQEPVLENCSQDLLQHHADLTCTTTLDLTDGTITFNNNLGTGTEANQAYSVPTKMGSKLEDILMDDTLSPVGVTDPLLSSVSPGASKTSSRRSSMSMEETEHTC
FBW7 activator: human FBW7 E3 ligase activation, primary screen. Q969H0. AlphaScreen FBW7–phospho-cyclin E peptide binding, activator screen. 650,000 compounds, 0.13% hits. normalized activity (activation), % at 26.1 µM. AID 1259310; in the data active means normalized activity above about 1.9%;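 further: purified mutant Fbw7 with reduced substrate affinity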
TEAD-YAP inh: TEAD-YAP interaction inhibition. 640,000 compounds, 1.4% hits. HEK-TIYL cells, TEAD-Gal4/YAP UAS-luciferase luminescence. AID 1259422. inhibition, % at 9.12 µM; in the data active means inhibition above about 32%;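 further: 0% = median of test compound wells and 100% = reference inhibitor wells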
GPR151 activ: activates the human receptor GPR151. Q8TDV0. PathHunter beta-arrestin GPR151 cells, luminescence. activation, % at 11.2 µM. 650,000 compounds, 1% hits. AID 1508602; in the data active means activation above about 4.9%;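 further: 0% = median of compound wells and 100% = cells with positive control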
* marks the source's active call; other numbers are inactive results.

What do the screens show for `O=c1nc(N/N=C/c2c[nH]c3ccccc23)cn[nH]1`?
MITF primary: -7; FBW7 activator: 0; TEAD-YAP inh: 58*; GPR151 activ: -5

How did CN(C)c1ccc(C2OCC3(CO2)SC(=O)NC3=O)cc1 (centres undefined) do in these assays?
MITF primary: 11; FBW7 activator: 4.9*; TEAD-YAP inh: 12; GPR151 activ: -1

What do the screens show for `CN1CCN(c2ccc(-c3cc(C(=O)NCc4nc5ccccc5[nH]4)ccn3)cc2)CC1`?
MITF primary: 0; FBW7 activator: 0; TEAD-YAP inh: 88*; GPR151 activ: -2

What do the screens show for `Cc1nc2sc(-c3ccccc3)cc2c(=O)[nH]1`?
MITF primary: -1; FBW7 activator: 0; TEAD-YAP inh: 66*; GPR151 activ: -4

How did COc1cc(NC(=O)c2cncc(-c3cccc(C(C)=O)c3)c2)cc(OC)c1OC do in these assays?
MITF primary: 1; FBW7 activator: 0; TEAD-YAP inh: 59*; GPR151 activ: -1

How did Cc1cc(Cl)c(S(N)(=O)=O)cc1OCC(=O)NC1CCCCC1 do in these assays?
MITF primary: 1; FBW7 activator: 0; TEAD-YAP inh: -3; GPR151 activ: 1

Results for COc1cc(CN2CCOCC2)cc(OC)c1 ?
MITF primary: 42; FBW7 activator: 0; TEAD-YAP inh: 4; GPR151 activ: -1

Results for O=C1NC(=Nc2ccccc2Cl)S/C1=C/c1ccc(OCc2ccc(Cl)cc2Cl)cc1 ?
MITF primary: -3; FBW7 activator: 0; TEAD-YAP inh: -8; GPR151 activ: 0

How did CCN(Cc1ccccc1)S(=O)(=O)c1cc(C(=O)Nc2cccc(Cl)c2)ccc1F do in these assays?
MITF primary: 7; FBW7 activator: 0; TEAD-YAP inh: 58*; GPR151 activ: 1

What do the screens show for `Nc1ccc(-c2nc3cc(N)ccc3o2)cc1`?
MITF primary: 7; FBW7 activator: 0; TEAD-YAP inh: 49*; GPR151 activ: -4

How did Cc1nc(-c2coc3cc(O)cc(O)c3c2=O)cs1 do in these assays?
MITF primary: -13; FBW7 activator: 0; TEAD-YAP inh: -34; GPR151 activ: -5

Results for CSCc1csc(NC(=O)Cc2ccc(Cl)cc2)n1 ?
MITF primary: 11; FBW7 activator: 0; TEAD-YAP inh: 18; GPR151 activ: -1

Results for COc1ccc(NCc2ccc(O)c3ncccc23)cc1 ?
MITF primary: 73*; FBW7 activator: -2; TEAD-YAP inh: -9; GPR151 activ: 0

What do the screens show for `COc1ccc(-c2cnc(NC3CC3)nc2)cc1`?
MITF primary: 10; FBW7 activator: 0; TEAD-YAP inh: 38*; GPR151 activ: -8

How did COCCCNc1ncnc2ccc(Br)cc12 do in these assays?
MITF primary: 2; FBW7 activator: 0; TEAD-YAP inh: 29; GPR151 activ: 1

How did O=C(N/N=C/c1ccccn1)c1cccc2ccccc12 do in these assays?
MITF primary: 4; FBW7 activator: 0; TEAD-YAP inh: -29; GPR151 activ: -1

Results for CC(C)(C)OC(=O)Nc1ccc(SCC(=O)O)cc1 ?
MITF primary: -7; FBW7 activator: 0; TEAD-YAP inh: 83*; GPR151 activ: 1

How did COc1cc(OC)c(C2C3=C(CCCC3=O)Nc3nc(SC)nn32)cc1OC (centres undefined) do in these assays?
MITF primary: 22; FBW7 activator: 0; TEAD-YAP inh: 6; GPR151 activ: -1

How did CCOC(=O)c1ccc(N2NC(=O)/C(=C/c3ccccc3O)C2=O)cc1 do in these assays?
MITF primary: 2; FBW7 activator: 0; TEAD-YAP inh: -1; GPR151 activ: 1

What do the screens show for `c1ccc2c(Nc3nccc(Nc4ccc(N5CCOCC5)cc4)n3)nccc2c1`?
MITF primary: 15; FBW7 activator: 0; TEAD-YAP inh: 62*; GPR151 activ: 4

What do the screens show for `O=C(NCc1cccc(C(F)(F)F)c1)c1cccc(Nc2ccc(N3CCOCC3)cc2)n1`?
MITF primary: 16; FBW7 activator: 0; TEAD-YAP inh: 62*; GPR151 activ: 4

Results for COc1ccc(N2CCN(S(=O)(=O)c3ccccc3F)CC2)cc1 ?
MITF primary: 6; FBW7 activator: 0; TEAD-YAP inh: 4; GPR151 activ: -1

Results for O=S(=O)(c1ccc(F)cc1)N1CCc2ccccc21 ?
MITF primary: 0; FBW7 activator: 0; TEAD-YAP inh: 5; GPR151 activ: 1

How did COC(=O)C1=C(OC)C(=O)OC12C=CC(=O)C=C2 do in these assays?
MITF primary: 18; FBW7 activator: 0; TEAD-YAP inh: 80*; GPR151 activ: -1

Results for COc1cccc(/C=C/c2nc3ccccc3c(=O)[nH]2)c1O ?
MITF primary: 15; FBW7 activator: 0; TEAD-YAP inh: 65*; GPR151 activ: -11

What do the screens show for `Cc1cccc(NC(=O)CSc2ccc(Cl)cc2)n1`?
MITF primary: 1; FBW7 activator: 0; TEAD-YAP inh: 2; GPR151 activ: 0

How did COc1ccc(-c2cc(C(=O)O)c3ccc(OC)cc3n2)cc1 do in these assays?
MITF primary: 7; FBW7 activator: 0; TEAD-YAP inh: 0; GPR151 activ: 0

Results for CCCCN(C)C(=O)c1nc(-c2cccnc2)no1 ?
MITF primary: -2; FBW7 activator: 0; TEAD-YAP inh: -3; GPR151 activ: -2

How did COc1cc(Nc2nccn3c(-c4cccc(N)c4)cnc23)cc(OC)c1OC do in these assays?
MITF primary: 2; FBW7 activator: -1; TEAD-YAP inh: 43*; GPR151 activ: 0

What do the screens show for `Cc1nc(N)n(N)c(=O)c1CCCN1C(=O)c2ccccc2C1=O`?
MITF primary: 2; FBW7 activator: 0; TEAD-YAP inh: -61; GPR151 activ: -2

Results for c1ccc(-c2ccc(OCCCN3CCNCC3)cc2)cc1 ?
MITF primary: -16; FBW7 activator: 0; TEAD-YAP inh: -53; GPR151 activ: 0

How did CCn1nnc2c(Nc3cccc(C)c3)ncnc21 do in these assays?
MITF primary: -1; FBW7 activator: 0; TEAD-YAP inh: -61; GPR151 activ: -3

How did CC(C)n1cnc2c(NC3CCN(Cc4ccccc4)CC3)nc(Nc3cnccn3)nc21 do in these assays?
MITF primary: 12; FBW7 activator: 0; TEAD-YAP inh: 76*; GPR151 activ: 2

Results for CCCCSc1nnc(-c2ccc3c(c2)OCO3)n1C ?
MITF primary: 13; FBW7 activator: 2.1*; TEAD-YAP inh: -71; GPR151 activ: 0

Results for CC(=O)N(/N=C1\Sc2ccccc2C1=O)c1ccccc1[N+](=O)[O-] ?
MITF primary: 25; FBW7 activator: 0; TEAD-YAP inh: 59*; GPR151 activ: -1
